Assay outcomes (PubChem)
ClpP mod = qHTS Assay for Activators of ClpP; Potency, µM (highest dose often 57.5 µM), for the others: at the top dose activity change, negative = active; actives 1.9% (n = 340,000); AID 651965, 2013; purified B. subtilis ClpP, FRET peptide cleavage, 20 min; ATP-dependent Clp protease proteolytic subunit (Bacillus subtilis (strain 168)), P80244; active = well fitted falling curve with a large enough effect; inconclusive = small, poorly fitted or top-dose-only effect; inactive = no such curve, though single readings can be large or run the other way; also: potency is read from the fitted curve at half-maximal effect; the source files actives as falling curves though it sought activators and does not explain the sign; nearly all actives have a fitted effect of over 65% in size
Target sequence (P80244 whole entry, looked up): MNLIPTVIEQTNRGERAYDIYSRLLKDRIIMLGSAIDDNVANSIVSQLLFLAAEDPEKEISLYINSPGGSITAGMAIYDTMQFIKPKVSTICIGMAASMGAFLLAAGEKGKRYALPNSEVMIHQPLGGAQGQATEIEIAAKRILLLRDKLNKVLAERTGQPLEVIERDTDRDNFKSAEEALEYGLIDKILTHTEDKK
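ClpP 10 microg/mL final, pH 8 Tris/KCl buffer with BSA, glycerol, Tween-20; compound pinned in; FRET-FV substrate; RT 20 min; Ex320/Em430; ΔFRET vs ADEP 5.8 microM, DMSO, no enzyme.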
GLP-1R inv ag = inverse agonists of human GLP-1 receptor; P43220; HEK293 GLP-1R CRE-luciferase, luminescence, 24 h; GLP-1R form is constitutively active; Potency, µM (top dose mostly 38.3 µM), for the others: at the top dose activity change, negative = inhibition, actives largely listed as inhibitors; actives 1.6% (n = 410,000); AID 624417; also: potency is read from the fitted curve at half-maximal effect; % is scaled to controls: 0 for no effect and ±100 for the full control effect; nearly all actives have a fitted effect of over 55% in size
Target sequence (P43220 whole entry, looked up): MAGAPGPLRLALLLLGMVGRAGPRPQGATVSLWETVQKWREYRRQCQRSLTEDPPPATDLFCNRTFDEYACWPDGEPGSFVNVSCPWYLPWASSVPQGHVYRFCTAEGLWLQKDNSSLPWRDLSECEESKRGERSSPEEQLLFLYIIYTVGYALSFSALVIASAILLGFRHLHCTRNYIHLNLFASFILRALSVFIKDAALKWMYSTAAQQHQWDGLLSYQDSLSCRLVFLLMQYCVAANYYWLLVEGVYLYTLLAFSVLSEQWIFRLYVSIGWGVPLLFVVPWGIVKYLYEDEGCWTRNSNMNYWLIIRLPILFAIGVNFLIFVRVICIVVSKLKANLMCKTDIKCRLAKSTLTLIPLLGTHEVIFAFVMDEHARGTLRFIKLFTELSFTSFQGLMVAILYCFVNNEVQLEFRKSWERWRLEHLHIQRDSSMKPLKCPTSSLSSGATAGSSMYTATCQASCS
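Seeding at 200 cells/uL, 12 h culture, 24 hr compound treatment, then luciferase reagent and a luminescence read; cells are HEK293 stably expressing a constitutively active GLP-1R plus cAMP-responsive luciferase.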
DRD3 agonist = activates the human D3 dopamine receptor; P35462; D3R DiscoveRx beta-arrestin cells, luminescence, 90 min; max activation, %; actives 0.58% (n = 410,000); AID 652048; in the data active = max activation above about 30%; also: 0% is about no effect
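Cells at 1500/well, incubated overnight, then treated with pinned compounds (dopamine as control) for 90 min at 37 degrees C. DiscoveRx reagent added for 30 - 60 minutes at room temperature; luminescence read.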
GLP1R ag = agonists of human GLP-1 receptor; P43220; HEK293 GLP-1R CRE-luciferase, luminescence, 4-6 h; cells express a hypersensitive GLP-1R form; Potency, µM (titrated, usually from 45.6 µM), without a hit: top-dose activation, actives largely listed as activators; actives 0.007% (n = 380,000); AID 624172; also: potency is read from the fitted curve at half-maximal effect; % of control where 0% means no effect
D3 antag = antagonists of human D3 dopamine receptor. P35462. D3R cells, DiscoveRx beta-arrestin luminescence, antagonist mode; hits give low values. max response, negative = inhibition, %. actives 2.5% (n = 360,000). AID 652054; in the data active = max response below about -50%; inconclusive = no clear call, values can overlap the other calls; also: % is scaled to controls: 0 for no effect and ±100 for the full control effect
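Cells expressing the human receptor were seeded at 1500 cells/well, incubated overnight at 37 degrees C in 5% CO2, then exposed to library compounds with dopamine controls for 90 minutes at 37 degrees C before luminescent detection.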
GLP1R cytotox = cytotoxicity counter-screen for GLP-1 receptor inverse agonists. HEK293 cAMP-luciferase reporter cells, luminescence, 24 h. Potency, µM (doses to about 38.3 µM), for inactives: at the top dose activity change, negative = inhibition, actives largely listed as inhibitors. actives 0.13% (n = 410,000). AID 624418;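 also: loss of luciferase light is scored as toxicity; potency is read from the fitted curve at half-maximal effect; % is scaled to controls: 0 for no effect and ±100 for the full control effect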
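Luminescence readout: signal drop marks cytotoxicity. Plated cells grew 12 h at 37 °C, 5% CO2, received 23 nL compound for 24 h, then got luciferase reagent, read after 12 min at RT.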
ClpP validation = inhibits B. subtilis ClpP protease, hit validation; shares compounds with ClpP mod; purified B. subtilis ClpP, FRET-FV substrate cleavage, 20 min; Potency, µM (top dose mostly 57.5 µM), inactives show at the highest dose activity change, negative = inhibition, actives largely listed as inhibitors; actives 40% (n = 470); AID 743245; also: potency is read from the fitted curve at half-maximal effect; % is scaled to controls: 0 for no effect and ±100 for the full control effect; nearly all actives have a fitted effect of over 70% in size
The depositor's hits bear a star; [ ] = dose if it differs, or a comment. Shown are actives, neighbours in structure and some others; about 5.7% of the full set was active somewhere. Unless noted, calls follow the shape of the dose curve; as a rule, active = well fitted curve in the direction sought with a large enough effect; inconclusive = small, poorly fitted or top-dose-only effect, or another doubt; inactive = no such curve, though single readings can be large; an effect the other way counts as inactive or inconclusive.

O=C(CCc1ccc(S(=O)(=O)N2CCOCC2)cc1)N1CCc2ccccc2C1 was read as ClpP mod 424%, GLP-1R inv ag -15%[0.307 µM], DRD3 agonist 2, GLP1R ag -4%, D3 antag 9, GLP1R cytotox -1%[0.307 µM] and ClpP validation 0%.
Screening COc1cccc(CNC(=O)c2ccc(NC(=O)CC3SC(N4CCCC4)=NC3=O)cc2)c1 (stereo unspecified) returned ClpP mod 2.8µM*, GLP-1R inv ag 9%, DRD3 agonist -14, GLP1R ag -2%, D3 antag -18, GLP1R cytotox 18% and ClpP validation 0%.
CN(C)S(=O)(=O)c1ccc(C(=O)Nc2nc(-c3cc4ccccc4o3)cs2)cc1 was read as ClpP mod 140%, GLP-1R inv ag inconclusive, DRD3 agonist 6, GLP1R ag 0%, D3 antag 35, GLP1R cytotox 0% and ClpP validation -25%.
`CC(C)N1CCOC1c1ccccc1` (stereo unspecified) gave ClpP mod 7.9µM*, GLP-1R inv ag 2%, DRD3 agonist 1, GLP1R ag -7%, D3 antag -6, GLP1R cytotox -2% and ClpP validation -1%.
Screening CCOc1ccccc1CNC(=O)c1cc2c(=O)n(Cc3cccnc3)ccc2nc1C returned ClpP mod 6.3µM*, GLP-1R inv ag 8%, DRD3 agonist 7, GLP1R cytotox -2% and ClpP validation -2%.
Screening COc1ccc(CNC(=O)C2CCCN(S(=O)(=O)c3ccc4c(ccn4C)c3)C2)c(OC)c1 (stereo unspecified) returned ClpP mod -8%, GLP-1R inv ag -20%, DRD3 agonist 3 and GLP1R cytotox 4%.
O=C(NCc1ccc2c(c1)OCO2)c1ccc2c(c1)N(Cc1ccccc1F)C(=O)c1ccccc1S2 was read as ClpP mod -1%, GLP-1R inv ag -17%, DRD3 agonist 6 and GLP1R cytotox 6%.
For Cc1cccc(N/C=C/c2onc(C)c2[N+](=O)[O-])c1 the results were ClpP mod -2%, GLP-1R inv ag 1%, DRD3 agonist 0, GLP1R ag 1%, D3 antag inconclusive and GLP1R cytotox 2%.
For CC(=O)c1ccc(NS(=O)(=O)c2ccc(-n3cccn3)cc2)cc1 the results were ClpP mod -19%, GLP-1R inv ag 10%, DRD3 agonist -6, GLP1R ag 1% and GLP1R cytotox 5%.
`O=C(Nc1ccc2nc(SCC(=O)N3CCc4ccccc43)sc2c1)c1cccc(Cl)c1` gave ClpP mod inconclusive, GLP-1R inv ag -6%, DRD3 agonist 3 and GLP1R cytotox 3%.
O=c1[nH]c2cc(Cl)ccc2c(O)c1-c1ccc(Oc2ccccc2)cc1 was read as ClpP validation -15%.
c1ccc2c(N3CCOCC3)nc(N3CCOCC3)nc2c1 was read as ClpP mod 3.2µM*, GLP-1R inv ag 22%, DRD3 agonist -14, GLP1R ag 7%, D3 antag -12, GLP1R cytotox 62% and ClpP validation 24µM*.
CCc1nc2ccc(C(=O)NCCNC(C)=O)cn2c1N(C)Cc1ccc(OC)cc1 was read as ClpP mod -4%, GLP-1R inv ag 12%, DRD3 agonist -2, GLP1R ag 9%, D3 antag 14 and GLP1R cytotox -2%.
`CC(=O)Nc1cccc(NC(=O)CSc2ccc(C(F)(F)F)cc2[N+](=O)[O-])c1` gave ClpP mod 0%, GLP-1R inv ag -7%, DRD3 agonist 0, GLP1R ag 0%, D3 antag 4 and GLP1R cytotox -20%.
`COc1cc(OC)cc(C(=O)Nc2nc3ccc(S(C)(=O)=O)cc3s2)c1` gave GLP-1R inv ag 39%, DRD3 agonist 7, GLP1R ag 9%, D3 antag 7 and GLP1R cytotox -2%.
`O=C(NCc1ccccc1)C(c1ccc(F)cc1)N1CCN(CCN2CCOCC2)CC1` (stereo unspecified) gave ClpP mod 0%, GLP-1R inv ag 17%, DRD3 agonist -7, D3 antag -24 and GLP1R cytotox -5%.
For CC(C)CCNC(=O)c1cc(S(=O)(=O)N2CCC3(CC2)OCCO3)ccc1F the results were ClpP mod -2%, GLP-1R inv ag -15%, DRD3 agonist -2, GLP1R ag 0%, D3 antag 0 and GLP1R cytotox 0%.
CCn1nccc1NC(=O)c1csc([C@H]2C[C@H](O)[C@@H](CO)O2)n1 was read as ClpP mod -2%, GLP-1R inv ag 5%, DRD3 agonist 1, GLP1R ag -8%, D3 antag 7 and GLP1R cytotox 5%.
Screening Cn1cc(CN2CCN(c3ncccn3)CC2)c(-c2cccc(Cl)c2)n1 returned ClpP mod 221%, GLP-1R inv ag -13%[7.66 µM], DRD3 agonist 1, GLP1R ag 1%, D3 antag -3, GLP1R cytotox 3%[7.66 µM] and ClpP validation -1%.
COC1CCCCC1NS(=O)(=O)c1ccc(Cl)cc1 (stereo unspecified) was read as ClpP mod -1%, GLP-1R inv ag 0%, DRD3 agonist 1, GLP1R ag -4%, D3 antag 3 and GLP1R cytotox 7%.
COc1cc(C2c3c(-c4cc(C)ccc4O)n[nH]c3C(=O)N2CCCO)ccc1OCCC(C)C (stereo unspecified) was read as ClpP mod 0%, GLP-1R inv ag inconclusive, DRD3 agonist 8 and GLP1R cytotox -20%.
`Fc1ccc(-c2ccc(CNCc3ccccn3)o2)cc1` gave ClpP mod -1%, GLP-1R inv ag 17%, DRD3 agonist -10, GLP1R ag 0%, D3 antag inconclusive and GLP1R cytotox 0%.
`Cc1ccccc1CN1CCCN(CC(=O)Nc2c(C)cccc2C)S1(=O)=O` gave ClpP mod -2%, GLP-1R inv ag -7%, DRD3 agonist 4 and GLP1R cytotox 6%.
